Sampled rows, rich in hits. Any-hit rate of the full collection: about 32%.
CYP2C19 inhib – blocks human cytochrome P450 2C19; P33261; CYP2C19 Supersomes, luciferin-H EGE luminescence, 30 min; inhibition, % at 5 µM; actives 21% (n = 96,000); AID 778;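 active means CYP2C19 inhibition above a set limit at 5 µM in the primary screen, cut at about 50% in these data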;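 further: plate controls were negative control wells for no effect and 2.5 mM tranylcypromine positive control for full effect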
PostGolgi ctrl – growth of the yeast control strain, post-Golgi counter-screen. efflux-deficient yeast background strain, growth absorbance A615, 16 h. inhibition, % at 10 µM. actives 5% (n = 98,000). AID 738
PostGolgi yeast – growth inhibition of a yeast mutant, post-Golgi transport screen | inhibition, % at 10 µM | actives 0.9% (n = 98,000) | post-Golgi transport phenotypic cell assay;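 further: yeast cells grown in 1536-well plates; yeast grown about 18 h at 30C before absorbance read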
CYP2C9 activ – increases human cytochrome P450 2C9 activity; recombinant CYP2C9, luciferin-H conversion, luminescence; hits give high values; factor 1 = untreated enzyme, 0 = blocked; activation factor at 5 µM; actives 1.4% (n = 96,000);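 active means activation factor of 2 or more for CYP2C9 at a 5 µM dose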;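 further: 0 = sulfaphenazole-blocked wells and 1 = vehicle-only wells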
Target sequence (P11712 whole entry, looked up): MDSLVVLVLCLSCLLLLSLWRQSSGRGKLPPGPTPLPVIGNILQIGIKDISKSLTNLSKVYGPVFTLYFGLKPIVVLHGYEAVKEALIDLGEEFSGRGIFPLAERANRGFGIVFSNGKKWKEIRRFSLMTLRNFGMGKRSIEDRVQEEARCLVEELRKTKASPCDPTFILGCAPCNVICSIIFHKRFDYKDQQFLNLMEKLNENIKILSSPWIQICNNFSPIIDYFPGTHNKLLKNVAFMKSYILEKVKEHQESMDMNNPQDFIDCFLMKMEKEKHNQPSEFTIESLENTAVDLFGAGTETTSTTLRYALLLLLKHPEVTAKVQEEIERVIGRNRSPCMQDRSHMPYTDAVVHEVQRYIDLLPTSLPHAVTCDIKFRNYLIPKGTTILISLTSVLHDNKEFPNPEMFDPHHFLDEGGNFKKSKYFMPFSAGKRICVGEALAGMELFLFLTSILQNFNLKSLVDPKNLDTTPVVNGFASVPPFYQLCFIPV
CYP2C9 inhib – inhibitors of human CYP2C9; actives 20% (n = 96,000); AID 777; P11712; CYP2C9 Supersomes, luciferin-H conversion, luminescence; inhibition, % at 5 µM;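 active means blocking of liver enzyme CYP2C9 beyond about 50% at 5 µM, limit read from the data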
CYP2C19 act – activators of human cytochrome P450 2C19. recombinant CYP2C19, luciferin-H EGE luminescence; hits give high values; 0 = fully inhibited enzyme, 1 = untreated enzyme. P33261. 96,000 tested, under 10 active. activation factor at 5 µM;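 active means activation factor of at least 2 at 5 µM in the primary screen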;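 further: 0 = wells with 2.5 mM tranylcypromine and 1 = vehicle-only wells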
Starred values were filed as active, the others as inactive. Unless noted, no stated cut-off is given here; in the data, active means inhibition above about 30%; inactive means the rest.

Screening COc1cc(NC(=O)CN(C)S(=O)(=O)c2ccc(C)cc2)cc(OC)c1 returned CYP2C19 inhib 82*, PostGolgi ctrl -10, PostGolgi yeast 9, CYP2C9 activ 1.8, CYP2C9 inhib -77 and CYP2C19 act 0.2.
Screening CCOC(=O)CCNCC1COc2ccccc2O1 (stereo not given) returned CYP2C19 inhib 75*, PostGolgi ctrl 15, PostGolgi yeast 5, CYP2C9 activ 1, CYP2C9 inhib 2 and CYP2C19 act 0.3.
For CCCCc1ccc(-c2nc(-c3ccncc3)no2)cc1 the results were CYP2C19 inhib 84*, PostGolgi ctrl -6, PostGolgi yeast 3, CYP2C9 activ 0.3, CYP2C9 inhib 67* and CYP2C19 act 0.2.
For Cc1sc2ncnc(N[C@@H](CCC(=O)O)C(=O)O)c2c1C the results were CYP2C19 inhib -8, PostGolgi ctrl 15, PostGolgi yeast 3, CYP2C9 activ 1, CYP2C9 inhib 4 and CYP2C19 act 1.1.
Screening CCc1ccc(-c2cc(C(=O)N3N=C(C(F)F)CC3(O)C(F)F)c3ccccc3n2)cc1 (stereo not given) returned CYP2C19 inhib 22, PostGolgi ctrl 37*, PostGolgi yeast 2, CYP2C9 activ 0.2, CYP2C9 inhib 78* and CYP2C19 act 0.8.
CCN(CC)C(=O)COc1ccc2oc(C)c(C(=O)OC)c2c1 was read as CYP2C19 inhib 22, PostGolgi ctrl 11, PostGolgi yeast -1, CYP2C9 activ 0.6, CYP2C9 inhib 40 and CYP2C19 act 0.8.
Screening CSc1ccccc1NS(=O)(=O)c1ccc2c(c1)OCCO2 returned CYP2C19 inhib 79*, PostGolgi ctrl 19, PostGolgi yeast 5, CYP2C9 activ 2.7*, CYP2C9 inhib -170 and CYP2C19 act 0.2.
`CC(C)c1ccc(CN2CCC(C(=O)NCc3cccnc3)CC2)cc1` gave CYP2C19 inhib 3, PostGolgi ctrl 4, PostGolgi yeast 2, CYP2C9 activ 0.8, CYP2C9 inhib 19 and CYP2C19 act 1.
Screening O=c1[nH]c2ccccc2n1CCCSc1cnc2ccccc2n1 returned CYP2C19 inhib 63*, PostGolgi ctrl 43*, PostGolgi yeast 5, CYP2C9 activ 0.2, CYP2C9 inhib 85* and CYP2C19 act 0.4.
CCOC(=O)c1ccc(N=c2sc(C(=O)OC)cc(=O)n2Cc2ccco2)cc1 was read as CYP2C19 inhib 16, PostGolgi ctrl 57*, PostGolgi yeast 1, CYP2C9 activ 0.5, CYP2C9 inhib 49 and CYP2C19 act 0.8.
For CC(Oc1ccc(-c2ccccc2)c(F)c1)c1ccn(S(=O)(=O)c2ccc(F)cc2)n1 (stereo not given) the results were PostGolgi ctrl -4 and PostGolgi yeast 2.
CCCCN1CC(O)=C(c2nc3ccccc3s2)C1=N was read as CYP2C19 inhib 45, PostGolgi ctrl 7, PostGolgi yeast 2, CYP2C9 activ 0.4, CYP2C9 inhib 64* and CYP2C19 act 0.5.
COC(=O)C(Cc1cnc(Cl)s1)(C(=O)OC)c1ccc([N+](=O)[O-])cc1 was read as CYP2C19 inhib 91*, PostGolgi ctrl 3, PostGolgi yeast -4, CYP2C9 activ 0.3, CYP2C9 inhib 73* and CYP2C19 act 0.1.
CC(NC(=O)c1ccc(N(C)C)cc1)C1CC2CCC1C2 (stereo not given) was read as CYP2C19 inhib 7, PostGolgi ctrl 3, PostGolgi yeast -5, CYP2C9 activ 0.9, CYP2C9 inhib 15 and CYP2C19 act 0.9.
`Cc1ccc(NC(=O)c2ccc(OC(=O)CCN3C(=O)c4ccccc4C3=O)cc2)cc1` gave CYP2C19 inhib 5, PostGolgi ctrl 7, PostGolgi yeast -3, CYP2C9 activ 1.2, CYP2C9 inhib -16 and CYP2C19 act 0.9.
O=C(NCC1CCN(c2ccc(S(=O)(=O)N3CCOCC3)cc2)CC1)c1cccc(Cl)c1 was read as CYP2C19 inhib 23, PostGolgi ctrl 5, PostGolgi yeast 6, CYP2C9 activ 0.8, CYP2C9 inhib 23 and CYP2C19 act 0.8.
Screening COc1ccc(C(C#N)Nc2ccccc2OC)cc1 (stereo not given) returned CYP2C19 inhib 22, PostGolgi ctrl 1, PostGolgi yeast -2, CYP2C9 activ 1.2, CYP2C9 inhib -24 and CYP2C19 act 0.8.
Screening CCC(OC(=O)CC1Sc2ccccc2NC1=O)C(=O)NCC1CCCO1 (stereo not given) returned CYP2C19 inhib 30, PostGolgi ctrl 10, PostGolgi yeast 4, CYP2C9 activ 0.6, CYP2C9 inhib 39 and CYP2C19 act 0.7.

Screening data: PubChem BioAssay, several laboratories
